Source: PubChem
WT yeast gro inh = growth inhibition of WT strain, primary screen, mitochondrial fusion inhibitor project, WT and mutant strains, chemical genetic; mitochondrial fusion phenotypic screen; inhibition, % at 10 µM; 190,000 compounds, 2.1% hits; in the data active = inhibition above about 58%; tested in S. cerevisiae
Arbovirus anti = antivirals against arbovirus infection, primary screen, cell-based, full library, 10K replicate subset | arbovirus infection cell-based antiviral screen | inhibition, % at 10 µM | 200,000 compounds, 0.37% hits | AID 1251, 2008; in the data active = inhibition above about 30%
ROMK primary = ROMK potassium channel modulators, primary screen, cell-based, thallium flux, MLSMR library; Tet-inducible ROMK, thallium flux fluorescence; actives lie on both sides; B-score at 10 µM; 130,000 compounds, 2% hits;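 active = signal ratio slope over the read window, or its plate-corrected B-score, at least 3 SD from the plate mean, either direction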;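 also: B-score of the F/F0 ratio slope over 7 to 12 s after thallium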
PERK inhibitor = block of dimerizer-induced PERK translation repression, primary screen, PERK inhibitor project, CHO PERK-DD cells, SEAP luminescence, HTS; inhibition, % at 5.6 µM; 220,000 compounds, 0.17% hits; CHO PERK-DD fusion, SEAP luminescence translation reporter;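 active = inhibition above the mean inhibition of all tested compounds plus 3 SD, set separately per screening campaign, cut at about 2.9% in these data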;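 also: PERK kinase domain activated by AP20187 dimerizer at 100 nM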
Each line names hits and unclear results; the compound was inactive in the other large screens. The list is not random: actives were taken first. Their share in the collection is about 3.3%.

CN1C(=O)N(C)C2(c3ccccc3)N(C)C(=O)NC12c1ccccc1 (centres undefined)	none (no result: ROMK primary)
O=C(O)Cn1c(CC(=O)N2CCCC2)nc2ccccc21	WT yeast gro inh 63 (no result: ROMK primary)
O=C(Nc1cccnc1)c1ccccc1NS(=O)(=O)c1ccc(F)cc1	none
CCCCCn1c(N(C)Cc2ccccc2)nc2c1c(=O)[nH]c(=O)n2C	none (no result: ROMK primary)
CCSc1ncc(/C=N/Nc2ccccc2)n1C	WT yeast gro inh 71 (no result: ROMK primary)
CC(C)c1cc(C(=O)N2CCCC(C(=O)c3ccc4ccccc4c3)C2)on1 (centres undefined)	PERK inhibitor 2.9
O=C(/C(=C/O)N=Nc1ccccc1Cl)c1ccccc1	none
N/C(=N\OC(=O)COc1ccc2ccccc2c1Br)c1ccccn1	WT yeast gro inh 64
CSc1nc(N2CCOCC2)c2ccccc2n1	none (no result: ROMK primary)
Cc1ccc(SCC(=O)Nc2ccccc2C(=O)O)cc1	none
COc1ccccc1/C=C\C=N\n1c(-c2ccc(Cl)cc2Cl)n[nH]c1=S	WT yeast gro inh 65
S=C(NCCSCc1ccc(Cl)c(Cl)c1)Nc1ccccc1	none (no result: WT yeast gro inh, Arbovirus anti, ROMK primary)
Cc1cccc(S(=O)(=O)c2c(N)n(Cc3ccco3)c3nc4ccccc4nc23)c1	ROMK primary -2.9
C=CCNC(=O)c1onc(CSc2cccc(C)c2)c1C(=O)O	none (no result: ROMK primary)
CCn1c(SCc2nc(-c3ccccc3)no2)nnc1-c1cccs1	none
O=C1CSC(=Nc2ccccc2)N1Cc1ccccc1	none
CC(C)C(=O)Nc1ccc2c(c1)nc(CCN1CCN(C)CC1)n2C	PERK inhibitor 3.6
CCC1CCCCN1C(=O)CSc1nc2c(cnn2-c2ccc(C)cc2)c(=O)[nH]1 (centres undefined)	PERK inhibitor 3.2 (no result: ROMK primary)
O=C(CCl)N=c1sccn1Cc1cccc2ccccc12	Arbovirus anti 31
C[C@H]1CC[C@H]2C(=O)N3[C@H](c4ccccc4Br)[C@@H](C)CC[C@H]3C(=O)N2[C@@H]1c1ccccc1Br	WT yeast gro inh 69.7, ROMK primary -4.29
Cc1ccc(NC(=S)Nc2cccc3cnccc23)cc1C	WT yeast gro inh 59.2
CSc1ccccc1NC(=S)NC1CCCCC1	none
O=C(N1CCOCC1)N1CCN(C(c2ccccc2)c2ccccc2)CC1	WT yeast gro inh 95 (no result: ROMK primary)
O=C(CCS(=O)(=O)c1cccs1)Nc1ccc(C(=O)NC2CCN(Cc3ccccc3)CC2)cc1	none
CCN(CC)S(=O)(=O)c1cc(C(=O)Nc2cc(Cl)ccc2N2CCN(C)CC2)ccc1Cl	WT yeast gro inh 65.4
FC(F)(F)c1ccc(Cl)c(N/N=C/c2ccc(N3CCOCC3)s2)c1	WT yeast gro inh 58
N#C/C(=N\Nc1ccccc1Cl)C(=O)c1ccccc1	none (no result: ROMK primary)
COCCN1C(=O)c2oc3cc(C)c(C)cc3c(=O)c2C1c1ccc(O)cc1 (centres undefined)	none (no result: WT yeast gro inh, Arbovirus anti, ROMK primary)
NC(=O)NC(=O)CSc1nnc(-c2ccc(Cl)cc2)n1CC1CCCO1 (centres undefined)	none
COc1ccccc1S(=O)Cc1ccc(C(=O)O)o1 (centres undefined)	none (no result: ROMK primary)
COCCCNC(=O)c1ccc2c(c1)OCO2	none
COCCSc1nnc(-c2cccc(C#N)c2)n1C	PERK inhibitor 3.3
CSc1nc(C(=O)N2CCc3c([nH]c4ccccc34)C2c2ccccn2)cs1 (centres undefined)	WT yeast gro inh 59
COc1ccc(CSCCNC(=S)Nc2ccccc2)cc1Cl	WT yeast gro inh 77
CC(C)CNC(=O)CCc1nc(-c2ccccc2)no1	none (no result: WT yeast gro inh, Arbovirus anti, ROMK primary)
CC1=CN2C(=N)/C(=C/c3ccc(Sc4ccc(C)cc4)o3)C(=O)N=C2S1	WT yeast gro inh 77
CC(=O)Nc1ccccc1OCC(=O)NC(C)c1ccccc1 (centres undefined)	none
c1cc2c3c(cccc3c1)C(N1CCN(C3=Nc4cccc5cccc3c45)CC1)=N2	none (no result: WT yeast gro inh, Arbovirus anti, ROMK primary)
COC(=O)C1=C(O)C(C(=O)OC)C(c2ccc(C)cc2)C(C#N)(C#N)C1c1ccc(C)cc1 (centres undefined)	WT yeast gro inh 67 (no result: ROMK primary)
COc1cc2c(cc1NC(=O)c1cccc(F)c1)CCCC2	none
c1ccc(N(c2ccccc2)c2nc(N3CCCC3)nc(-n3ccnc3)n2)cc1	WT yeast gro inh 78
CCc1c(C)nc(SCc2ccccn2)[nH]c1=O	none
Cc1cccc(S(=O)(=O)Nc2nc3ccccc3nc2NCc2ccco2)c1	Arbovirus anti 33 (no result: ROMK primary)
CN(Cc1ccccc1)C(=O)CN(c1ccc(F)cc1)S(=O)(=O)c1ccc2c(c1)OCCO2	none (no result: ROMK primary)
COc1ccc(C(C)=O)cc1CSc1nc2ccccc2c(=O)n1-c1cccc(C)c1	WT yeast gro inh 65
Clc1cc(Cl)cc(C2=NCCC(c3ccccc3)O2)c1 (centres undefined)	WT yeast gro inh 75
Fc1ccc(Br)cc1C1C=C(c2ccc(Br)cc2)Nc2ncnn21 (centres undefined)	Arbovirus anti 71
Cc1c(Cl)ccc2c(C(=O)NCCN3CCCCC3)cc(-c3ccccn3)nc12	WT yeast gro inh 94
Cc1cccc(N=N/C(=C\O)C(=O)c2ccc(Br)cc2)c1	WT yeast gro inh 96
CC1=NN(Cc2c(C)nn(Cc3ccccc3)c2C)C(C)(C)C1	none
Cc1cccc(C(=O)NC(C(=O)Nc2nc(-c3ccccn3)cs2)C(C)C)c1 (centres undefined)	WT yeast gro inh 72
CC1(C)CC(=O)C([N+](=O)[O-])=C(NCCCC(=O)O)C1	none
CSc1nc(-c2ccccc2)[nH]c(=S)c1C(C)=O	ROMK primary 4.7
O=C(Oc1cc2oc(=O)c3c(c2cc1Cl)CCCC3)c1cccs1	WT yeast gro inh 70.2
COc1cc2c(cc1NC(=O)Nc1ccc(C)cc1)oc1ccccc12	WT yeast gro inh 96.1
Cc1nn(CCc2nn[nH]n2)c2nc(-c3ccc(C4CCCCC4)cc3)cc(C(F)(F)F)c12	WT yeast gro inh 98
O=c1[nH]c(=O)n(C(c2ccccc2)c2ccccc2)cc1Br	Arbovirus anti 31.5
CCOC(=O)C1CCN(C(=O)Cc2ccc(OC)c(OC)c2)CC1	WT yeast gro inh 72.3 (no result: ROMK primary)
CN(C)CCCN1C(=O)C(=O)/C(=C(/O)c2ccc3c(c2)OCO3)C1c1cccnc1 (centres undefined)	none (no result: WT yeast gro inh, Arbovirus anti, ROMK primary)
CC12CCC(C(=O)Nc3nc4ccc(Br)cc4s3)(OC1=O)C2(C)C (centres undefined)	WT yeast gro inh 66
CSc1ccc(CN2CCC(CO)(Cc3ccc(Cl)cc3)CC2)cc1	WT yeast gro inh 67
CC(C(=O)N(C)Cc1ccccc1)N1CCN(C/C=C/c2ccccc2)CC1 (centres undefined)	none (no result: WT yeast gro inh, Arbovirus anti, ROMK primary)
COc1ccc(Br)cc1CN(C)CC(=O)Nc1ccccc1Cl	WT yeast gro inh 67 (no result: ROMK primary)
Cc1oc(-c2ccc(Cl)cc2)nc1CN1CCCC(C(=O)NCCCN2CCCC2=O)C1 (centres undefined)	none (no result: ROMK primary)
O=C1C=C(Nc2ccc(Cl)cc2)CC(c2ccc(Cl)cc2)C1 (centres undefined)	WT yeast gro inh 68 (no result: ROMK primary)
O=C(Cc1ncon1)Nc1ccc(F)c(F)c1F	PERK inhibitor 3.6 (no result: WT yeast gro inh, Arbovirus anti, ROMK primary)
